# Assay outcomes: PubChem, several laboratories
# An excerpt weighted towards active compounds, which were near 1.2% of everything screened.
# Bcl-xL primary – inhibitors of human Bcl-xL, primary screen, biochemical, fluorescence polarization, HTS. GST-Bcl-xL / FITC-Bim BH3 peptide fluorescence polarization. inhibition, % at 10.9 µM. 320,000 tested, 0.7% active;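 active = inhibition above the mean of all tested compounds plus 3 SD, cutoff set per campaign, cut at about 30% in these data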;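 also: 0% = DMSO wells and 100% = unlabeled Bim-BH3 peptide competitor; inhibitors lower millipolarization by displacing the labeled peptide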
# Target sequence (Q07817 whole entry, looked up): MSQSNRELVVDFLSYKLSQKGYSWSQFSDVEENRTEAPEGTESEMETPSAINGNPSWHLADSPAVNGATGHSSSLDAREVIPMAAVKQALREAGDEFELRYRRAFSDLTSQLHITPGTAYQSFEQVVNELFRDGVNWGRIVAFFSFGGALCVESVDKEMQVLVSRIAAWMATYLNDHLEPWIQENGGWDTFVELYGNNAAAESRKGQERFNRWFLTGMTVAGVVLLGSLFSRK
# eLon inh – inhibitors of E. coli Lon protease, primary screen, biochemical, fluorescence polarization. purified E. coli Lon protease. inhibition, % at 7.94 µM. 360,000 tested, 0.42% active; in the data active = inhibition above about 13%, passing the limit was not always enough;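 also: 0% = enzyme with probe and DMSO and 100% = no enzyme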
# MEX-5 binding – MEX-5 zinc finger RNA-binding disruptors – biochemical, C. elegans, fluorescence polarization, MLPCN library, primary screen; activity score (negative = inhibition of binding), % at 10 µM; MEX-5/FITC-TCR2 RNA binding; active compounds read low; 300,000 tested, 0.38% active; AID 1832, 2009; Zinc finger protein mex-5 (Caenorhabditis elegans), Q9XUB2;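 active = inhibition past about -25% in most replicates, and total fluorescence under double the plate's negative control median, limit read from the data; inconclusive = replicates evenly split on the limit, or fluorescence at least double controls; inactive = too little inhibition in most replicates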;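 also: 0% = DMSO and -100% = 5 µM competing unlabeled TCR2 RNA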
# Keap1-Nrf2 PPI – Keap1-Nrf2 protein-protein interaction inhibitors, primary screen, biochemical, fluorescence polarization, single point. Keap1 Kelch-Nrf2 peptide fluorescence polarization, 1536-well. inhibition, % at 9.4 µM. 340,000 tested, 0.15% active; in the data active = inhibition above about 12%; inconclusive = no clear call, values can overlap the other calls; inactive = below about 7.3%;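 also: human Keap1 Kelch domain with fluorescein labeled Nrf2 9mer peptide probe; 0% = neutral control wells and 100% = peptide positive control; higher means more block of Keap1 binding to Nrf2 peptide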
# C-LANA FP – inhibitors of KSHV C-LANA binding to DNA, primary screen, biochemical, fluorescence polarization, FAM-LBS DNA, MBP-C-LANA, single point. AID 504423, 2011. inhibition, % at 9 µM. 340,000 tested, 0.078% active;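 active = highest replicate inhibition at or above 60% at 9 µM, even if other replicates fall short; inactive = all replicates below 60% inhibition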;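 also: 0% = neutral control wells and 100% = 4 µM acridine orange control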
# GLD-1 RNA inh – GLD-1/TGE RNA complex disruptors, primary screen, biochemical, fluorescence polarization; inhibition, % at 5.96 µM; 320,000 tested, 0.44% active; purified GLD-1 + fluorescein TGE RNA; AID 2280, 2010;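 active = percent inhibition above a per-plate cutoff, the plate mean of test compounds plus 3 SD, cut at about 30% in these data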;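 also: 0% = DMSO wells with GLD-1 and probe and 100% = wells lacking GLD-1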
# Target sequence (Q17339 whole entry, looked up): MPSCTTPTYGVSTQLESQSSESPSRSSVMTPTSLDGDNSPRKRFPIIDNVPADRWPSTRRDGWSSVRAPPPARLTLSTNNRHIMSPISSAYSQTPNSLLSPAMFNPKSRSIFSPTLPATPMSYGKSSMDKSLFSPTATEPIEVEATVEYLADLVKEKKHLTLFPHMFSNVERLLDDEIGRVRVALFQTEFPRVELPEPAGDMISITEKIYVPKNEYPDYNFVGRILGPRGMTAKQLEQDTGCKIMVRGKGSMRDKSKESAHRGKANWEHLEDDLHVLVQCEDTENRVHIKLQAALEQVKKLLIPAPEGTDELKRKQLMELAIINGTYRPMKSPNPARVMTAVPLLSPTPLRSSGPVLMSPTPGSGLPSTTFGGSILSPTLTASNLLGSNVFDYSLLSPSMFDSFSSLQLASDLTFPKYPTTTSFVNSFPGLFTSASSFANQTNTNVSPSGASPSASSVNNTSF
# GLD-1 TGE cf – GLD-1/TGE RNA binding inhibitors, retest, confirmation, biochemical, fluorescence polarization, triplicate; shares compounds with GLD-1 RNA inh; GLD-1/FL-TGE RNA fluorescence polarization; inhibition, % at 5.96 µM; 550 tested, 10% active; AID 2459, 2010;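 active = average inhibition across triplicates above the hit cutoff set in the primary screen, cut at about 32% in these data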;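 also: 0% = GLD-1 with RNA probe and DMSO and 100% = wells lacking GLD-1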
# DNA intercal 2 – DNA intercalator detection, dose response, counter-screen for C-LANA DNA-binding inhibitor project, biochemical, dry powder | shares compounds with C-LANA FP | Acridine orange-DNA displacement, fluorescence polarization | AC50, µM (highest dose often 35 µM), for inactives: at the highest dose activity change, negative = inhibition | 20 tested, under 10 active;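 active = signal drop with an AC50 no more than ten times the top valid dose; inconclusive = flat curve with 30 to 70% inhibition, or poor fit; inactive = no drop, flat response, or AC50 above the limit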
# Keap1 TSA – Keap1 Kelch domain binders by thermal stabilisation, dose response, biophysical, thermal shift, RT-PCR instrument, cherry-pick; shares compounds with Keap1-Nrf2 PPI; 400 tested, 8% active; delta Tm; active compounds read high; AID 651823, 2012; max delta Tm, degrees C; in the data active = max delta Tm above about 0.48 degrees C
# Dye-only ctr – Sypro Orange dye melt without protein, dose response, artefact control for Keap1-Nrf2 interaction inhibitor project, biochemical, thermal shift counterscreen, cherry-pick | shares compounds with Keap1-Nrf2 PPI | Sypro Orange dye-only thermal melt, no protein, delta Tm; top dose 26 µM | delta Tm, degrees C (concentration not given with the values) | 140 tested, under 10 active;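 active = at highest dose tested, delta Tm positive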
# eLon confirm – E. coli Lon protease inhibitor retest, confirmation, biochemical, fluorescence polarization; inhibition, % at 7.94 µM; 1,400 tested, 31% active; AID 602230, 2012; purified E. coli Lon; shares compounds with eLon inh; in the data active = inhibition above about 16%;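 also: 0% = enzyme with probe and DMSO and 100% = no enzyme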
# Numbers without * were called inactive; ? = inconclusive; . = not tested or not shown.
SMILES,Bcl-xL primary,eLon inh,MEX-5 binding,Keap1-Nrf2 PPI,C-LANA FP,GLD-1 RNA inh,Keap1 TSA,others
O=S(=O)(NC1CCCC1)c1ccc(S(=O)(=O)NC2CCCC2)cc1,2.0,6.1,-1.0,-6.7,-0.9,4.3,.,
CC(=O)c1ccc2c(c1)C1C=CCC1C(C(=O)O)N2 (stereo not given),.,38.3*,.,20.5*,113.6*,.,2.1*,DNA intercal 2=1.6%;Dye-only ctr=-33;eLon confirm=21.9*
COc1ccccc1N(C)S(=O)(=O)c1ccc(C(=O)NCc2ccccc2CN2CCCC2)cc1,.,-3.9,.,47.2*,29.6,.,-0.19,
CCc1nc2c(OCCC3CCCCC3)cccn2c1N(C)C(=O)c1ccc(OC)cc1,.,-6.2,.,.,.,.,.,
COc1ccc(C=O)cc1COc1ccc2c(c1)OCO2,.,2.1,.,1.9,1.2,.,.,
Oc1ccc(-c2cn3c(n2)SCC3)cc1,3.8,2.4,-0.4,-0.2,-0.9,4.0,.,
O=c1[nH]c2cc3ccccc3cc2nc1C(F)(F)F,13.9,25.7*,-10.5,8.8,8.8,57.9*,.,GLD-1 TGE cf=59.6*;eLon confirm=37.4*
Cc1cc(C=O)c(C)n1-c1cccc(C(=O)O)c1,1.2,4.4,-2.8,-5.9,8.3,-1.7,.,
CC(OC(=O)c1ccc([N+](=O)[O-])o1)C(=O)NC1CCCCC1C (stereo not given),-5.7,4.1,.,20.8*,10.4,5.9,-0.07,
Cc1snc(S(=O)(=O)/C(C#N)=N/Nc2cccc(C(F)(F)F)c2)c1C#N,7.8,-0.8,-3.0,12.1*,-2.1,0.5,0.19,
Nc1c(C(=O)Nc2ccccc2F)sc2nc(Cc3ccccc3)cc(C(F)(F)F)c12,0.1,-6.1,?,32.9*,44.1,1.4,-0.2,DNA intercal 2=19.4µM*
CCOC(=O)CNC1CC(=O)N(c2ccc(Br)cc2)C1=O (stereo not given),6.1,-7.0,1.0,-2.0,1.0,-6.5,.,
O=C(NCCc1ccccc1)c1cccc(NC(=O)C2CCCCC2)c1,.,8.0,.,-6.1,0.8,.,.,
COc1ccc2nc(SC)c(C#N)cc2c1,2.6,-7.6,-0.3,-1.4,-0.6,-1.7,.,
N#Cc1cc2cc3c(cc2nc1N1CCCCC1)OCCO3,7.9,-2.8,-2.1,0.1,0.0,-2.9,.,
O=C1CCCc2oc3c(cc(NS(=O)(=O)c4ccc5c6c(cccc46)C(=O)N5)c4ccccc43)c21,9.3,10.8,1.7,23.9*,0.1,11.7,1.59*,
Cc1cccc(NC(=O)CCN2CCCCC2)c1,2.0,-6.4,-0.1,31.8*,16.2,6.8,-0.1,Dye-only ctr=-26
O=C(O)CC(C(=O)O)N1C(=O)/C(=C/C=C/c2ccco2)SC1=S (stereo not given),41.5*,1.3,-65.6*,-1.8,106.0*,12.2,.,DNA intercal 2=6.4%
CC1(C)[C@@H](O[C@H]2O[C@H](C(=O)O)[C@@H](O)[C@H](O)[C@H]2O[C@@H]2O[C@H](C(=O)O)[C@@H](O)[C@H](O)[C@H]2O)CC[C@]2(C)[C@H]3C(=O)C=C4[C@@H]5C[C@@](C)(C(=O)O)CC[C@]5(C)CC[C@@]4(C)[C@]3(C)CC[C@@H]12,.,.,.,.,.,.,.,DNA intercal 2=-4.9%
O=C1NC(=O)/C(=C/c2ccccc2Cl)N1,4.6,2.5,1.3,112.0*,-1.4,3.9,-0.15,
CCn1nc(-c2ccccc2)c2nc3ccccc3nc21,88.3*,-17.5,?,42.0*,74.4,15.3,-0.07,Dye-only ctr=-27.6
CCc1nc2ccc(C(=O)NCCN3CCOCC3)cn2c1N(C=O)Cc1ccc(OC)cc1,.,-5.5,.,.,.,.,.,
CC(C)(C)c1ccccc1NC(=O)NC1CCN(Cc2c(F)cccc2Cl)CC1,2.7,-3.8,0.4,20.9*,10.1,6.3,-0.17,
O=[N+]([O-])c1ccc(S(=O)(=O)c2ccccc2)nc1,9.7,0.3,0.9,13.5*,-0.9,-0.7,-0.08,
O=C(CNS(=O)(=O)c1ccccc1)OCC(=O)c1cccc([N+](=O)[O-])c1,-4.4,6.9,2.7,-1.3,0.4,5.6,.,
SMILES,Bcl-xL primary,eLon inh,MEX-5 binding,Keap1-Nrf2 PPI,C-LANA FP,GLD-1 RNA inh,Keap1 TSA,others
O=C(O)C1Nc2c(O)cc(Cl)c([N+](=O)[O-])c2C2C=CCC12 (stereo not given),78.0*,-8.9,-60.4*,42.0*,120.4*,6.1,0.92*,DNA intercal 2=4.7%
CC(=O)N1CCN(S(=O)(=O)c2cccc(C(=O)NNC(=O)c3ccc(Br)cc3)c2)CC1,.,-2.8,.,47.7*,27.4,.,0,Dye-only ctr=-22.6
O=C1c2cccc3c(N4CCCCC4)ccc(c23)C(=O)N1c1cccc(O)c1,34.0*,-133.8,14.2,27.0*,52.9,7.8,-0.08,Dye-only ctr=-26.9
Cc1cc2cc(NC(=O)c3ccco3)ccc2[nH]1,4.9,1.0,-0.2,-7.9,0.5,-4.4,.,
CCC(=O)c1ccc(OCC(=O)OC(C)C(=O)N2CCc3ccccc32)cc1 (stereo not given),3.3,-1.4,1.8,-4.1,-0.5,7.9,.,
O=C(COc1ccc(Cl)cc1)NCc1nnc(SCC(=O)Nc2ccccc2F)o1,2.1,1.1,-0.7,-6.1,1.2,2.2,.,
